Laboratory results reported in PubChem BioAssay (NCI).
The panel holds about 79,000 compounds, 15% with a hit somewhere; the sample as a whole holds those more often. A number with no mark means an inactive call. The source made the active and inactive calls. No stated cut-off is given here; in the data, active means growth inhibition above about 70%; inactive means the rest.

Columns and labels:
[1] = NCI Yeast Anticancer Drug Screen. Data for the rad50 strain (AID 155);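 further: 0% = growth of vehicle-only cultures of the same strain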; details: S. cerevisiae rad50 strain growth inhibition; at 50.0 µM; hits give high values
Procedure, shortened: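 Compounds were tested on a yeast strain with an engineered DNA damage repair alteration; the reported value is growth inhibition normalised to vehicle treatment.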

[2] = NCI Yeast Anticancer Drug Screen. Data for the mec2-1 strain (AID 157); details: S. cerevisiae mec2-1 strain, at 50.0 µM, hits give high values
Procedure, shortened: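 mec2-1 yeast strain, carrying an alteration in DNA damage repair or cell cycle control, was exposed to compounds; growth inhibition was measured relative to vehicle-treated controls.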

[3] = NCI Yeast Anticancer Drug Screen. Data for the sgs1 mgt1 strain (AID 161);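 further: 0% = growth of cultures given vehicle only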; details: S. cerevisiae sgs1 mgt1 strain, at 50.0 µM, hits give high values
Procedure, shortened: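 Percent growth inhibition was derived by comparing compound-exposed mutant yeast with vehicle-exposed cultures. The strain carries alterations in DNA damage repair.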

[4] = NCI Yeast Anticancer Drug Screen. Data for the cln2 rad14 strain (AID 165);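 further: 0% = growth equal to vehicle treated cultures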; details: S. cerevisiae cln2 rad14 strain, at 50.0 µM, hits give high values
Procedure, shortened: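 Yeast carrying cln2 and rad14 alterations (cell cycle control and DNA damage repair) were exposed to compounds. Growth inhibition was measured against vehicle-treated controls.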

[5] = NCI Yeast Anticancer Drug Screen. Data for the bub3 strain (AID 167); details: S. cerevisiae bub3 mutant strain, at 50.0 µM, hits give high values
Procedure, shortened: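 Growth of a checkpoint-deficient yeast mutant is measured after compound exposure. Values represent inhibition relative to vehicle.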

[6] = NCI Yeast Anticancer Drug Screen. Data for the mlh1 rad18 strain (AID 175); details: S. cerevisiae mlh1 rad18 strain growth inhibition; at 50.0 µM; hits give high values
Procedure, shortened: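 Growth inhibition of the yeast strain was measured after compound exposure and expressed relative to vehicle-treated controls. The strain carries defined defects in DNA damage repair.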

SMILES | growth inhibition [1] | growth inhibition [2] | growth inhibition [3] | growth inhibition [4] | growth inhibition [5] | growth inhibition [6]
Nc1ccccc1/C=C/c1ccnc2ccccc12 | 3.7% | 2.55% | 23.6% | 10.2% | -18.1% | 47.8%
CCCCNC(=S)SSSSC(=S)NCCCC | -8.45% | -14% | -6.05% | -53.5% | 8.7% | -7.55%
CC(C)/C(Cl)=N\OC(=O)Nc1ccc(C#N)cc1 | -22.4% | 52% | 51.2% | 11% | 60.1% | 41%
COc1cc2c(C)cc(O)cc2c2cc(O)c(C)cc12 | 22.6% | -1.55% | -10.3% | -5.9% | -9.9% | 91.8% (active)
O=c1oc2ccccc2c(O)c1C=NC(=S)c1ccncc1 | -30.6% | -38.4% | -27.9% | 24.9% | -11.3% | -25.5%
O=C(N=c1nc(NC(=O)c2ccccc2)ss1)c1ccccc1 | -0.25% | 7.7% | -2.8% | -42.2% | -17.1% | 13.2%
CC(C)c1ccc(C(C)(C)O)cc1 | 4.75% | 15.7% | -19.8% | -7.8% | -6.8% | -17.6%
N=C1N=C(N)c2cc3c(cc21)SCCSCCCSCCS3 | 6.05% | 1.95% | 2.6% | 9.15% | 4.2% | 30.4%
O=C(c1ccc2c(c1)C(=O)OC2=O)c1ccc2c(c1)C(=O)OC2=O | -22.5% | -39.9% | -17.8% | 6.1% | -27.8% | -29.7%
O=C(NC1CCC(CC2CCC(NC(=O)C34CC5CC(CC(C5)C3)C4)CC2)CC1)C12CC3CC(CC(C3)C1)C2 (centres undefined) | -13% | 7.6% | 19.3% | -6.25% | -1.85% | 4.35%
COCc1c(C)[nH]c2ccc(N(C)C)cc2c1=O | -6.75% | -3.6% | -14.8% | -42% | -4.9% | -6.55%
O=C1CCCCc2ccccc21 | -39.1% | -57.4% | -7.95% | -7% | -25.1% | -8.25%
CN(C)CCNC(=O)Cn1cc([N+](=O)[O-])c(=O)c2ccccc21 | -12.9% | -13.1% | -8.8% | 18.9% | -7.2% | -31.1%
COC(=O)C12C3C4C1C1C2C3C41C(=O)OC(C)(C)C (centres undefined) | 18% | 1.35% | 9.2% | 4.5% | 23.9% | 15.2%
CCOC(OCC)C(=O)NC(C)c1ccc(O)c(OC)c1 (centres undefined) | -20.8% | 7.95% | 0.2% | -12.2% | -7.4% | 3.2%
COc1c(NC(=O)CC(C)=O)cccc1NC(=O)CC(C)=O | -1.2% | 14.4% | -2.05% | 7.95% | -8.25% | -11.3%
CN(C)CCN(C)CC(C)(C)C(=O)/C=C/c1ccccc1 | -26% | 2.55% | -21.6% | -5.95% | -7.15% | -15.4%
N#CCCCCCCCCC(=O)O | -14.6% | -14.4% | 6.9% | -18.4% | -39.5% | -11.5%
CC(CCC(=O)O)(CCC(=O)O)C(=O)O | 4.2% | 3.85% | -0.8% | -15.6% | 3.7% | -1.9%
NC(=O)C(CCN1CCCCC1)c1ccccc1 (centres undefined) | 27.2% | -7.35% | 7.75% | 9.5% | 5.45% | 24.8%

SMILES | growth inhibition [1] | growth inhibition [2] | growth inhibition [3] | growth inhibition [4] | growth inhibition [5] | growth inhibition [6]
COc1ccc(C(C)O)cc1 (centres undefined) | 23.2% | 3.2% | 6.25% | 12.9% | -5.65% | 9.15%
COC(=O)CC1OCC=C2CN3CCC45C6=CC(=O)C(=O)C([N+](=O)[O-])=C6NC4C1C2CC35 (centres undefined) | 0.8% | -22.4% | -15.4% | 8.3% | -4.8% | -17.8%
NC(=O)C(CNCc1ccccc1)NCc1ccccc1 (centres undefined) | -1.5% | 14.2% | 3.1% | -8.5% | 3.6% | -11.4%
CN1C(=O)C(=O)n2c(cc3ccccc32)C1=O | 1.15% | 6.15% | 7.25% | 6.2% | -0.25% | -13.1%
O=c1cc(Cl)ncn1C1OC(CO)C(O)C1O (centres undefined) | -17% | -21.1% | -27.6% | -14.3% | -27.6% | -25.3%
CC(=O)CC(=O)NC12CC3CC(CC(C3)C1)C2 | -12.4% | -18.3% | -27.6% | -3.95% | -23.1% | -1.55%
CC(=O)Oc1cc2oc([O-])c[n+]2c2ccccc12 | 28.6% | 14.2% | 22.7% | 5.45% | 12.6% | 0.95%
O=c1cc(-c2ccccc2)c2ccc(O)cc2o1 | -11.8% | 1.45% | 20.4% | 3% | 2% | -1.2%
C1=C(c2ccccc2)NC2=N[C@H]3CCCC[C@@H]3N2C1c1ccccc1 (some centres undefined) | 18.9% | 10.4% | 22.8% | -7.55% | 33.8% | 91.5% (active)
N#Cc1cc2ccccc2n(Cc2ccccc2)c1=O | -8.85% | -9.9% | -9.4% | 7.85% | 3.75% | -9.55%
Cc1c([N+](=O)[O-])cc(C(C)(C)C)c(OC(=O)Nc2cccc(Cl)c2)c1[N+](=O)[O-] | 60.7% | 74% (active) | 79.7% (active) | 23.1% | 39.1% | 72.3% (active)
COC(=O)C1C(=O)N(C)c2cc(C)c(C)cc2C1(C)C (centres undefined) | 7.55% | -9.4% | 1.6% | 5.8% | 24.9% | -3.9%
NC(=S)N=Nc1c(O)[nH]c2c(Cl)cc(Cl)cc12 | 6.7% | -14.2% | 28.6% | 7.15% | 13.8% | -8.95%
O=C(O)CCN(CCC(=O)O)S(=O)(=O)c1ccccc1 | -4.55% | -43.4% | -4.65% | -103% | -17.6% | 22.9%
O=C(Nc1ccc(N=C=S)cc1Cl)c1cc(Br)cc(Br)c1O | 94.3% (active) | 96.7% (active) | 95.6% (active) | 97.1% (active) | 96.8% (active) | 94.7% (active)
CC(=O)c1ccccn1 | -8.7% | -31.4% | -13.8% | -7.3% | -22.8% | -26.6%
Cc1cc(-c2ccc(NC(=O)c3cccc([N+](=O)[O-])c3)c(C)c2)ccc1NC(=O)c1cccc([N+](=O)[O-])c1 | -19.2% | -26.7% | 0.25% | 15.3% | 0.7% | -14.3%
CN1c2cccc3cccc(c23)NC12CCCCC2 | 0.6% | -20.5% | -10.8% | -62.2% | 14.2% | -10.8%
CC(=O)OCC1(C)C(O)CCC2(C)C1CCC1CC3CC12CCC3(O)CO (centres undefined) | 12.2% | -26% | 13.8% | 2.95% | -23.4% | 7.9%
